Assay results published in PubChem BioAssay AID463190 (Sanford-Burnham Center for Chemical Genomics, 2010).
In all, about 330,000 compounds went through this assay and about 7,300 (2.2%) were called active.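 How the source made its calls: active means inhibition of at least 40%; inactive means the rest.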 Many of the other results were omitted from the sample, so actives are more common in it than they were.

Assay: growth inhibition of tim10-1 ts yeast – luminescence, uHTS, primary screen (AID 463190);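 further: mutant grown at 25 °C; 0% = DMSO wells with yeast and 100% = wells holding no yeast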
Conditions: S. cerevisiae tim10-1 ts strain growth, BacTiter-Glo, 24 h; at 20 µM; hits give high values

Structure (SMILES)	inhibition
COc1ccc([N+](=O)[O-])cc1-c1nc2ccccc2nc1-c1ccccc1	38.3% (inactive)
COc1ccc(NC(=S)N2N=CCC2c2ccccc2)cc1 (stereo unspecified)	40.3% (active)
Cc1cc(Nc2ccccc2)n(C(=O)c2ccc(N)cc2)n1	50.1% (active)
O=C(O)C1CCN(c2ccc([N+](=O)[O-])cc2[N+](=O)[O-])CC1	4.89% (inactive)
Cn1ccs/c1=N\S(=O)(=O)c1ccc(C(C)(C)C)cc1	26.8% (inactive)
COc1cc(C(=O)OCC(=O)NC(C)CCc2ccccc2)cc(OC)c1OC (stereo unspecified)	13.5% (inactive)
Cc1nc(-c2ccccc2)sc1C(=O)/C=C/N(C)C	5.62% (inactive)
CCC(=O)Nc1nc2ccccc2n1Cc1ccccc1C	40.8% (active)
CCOc1ccccc1Nc1nnc(SCC(=O)Nc2cc(C)on2)s1	14.3% (inactive)
Cc1cc(NC(=O)CCS(=O)(=O)c2ccc(F)cc2)no1	-5.29% (inactive)
O=C(CC1NCCc2ccccc21)Nc1cccc(Cl)c1 (stereo unspecified)	34.9% (inactive)
COC(=O)c1ccc(CNC(=O)c2ccc(S(=O)(=O)N3CCCCCC3)cc2)cc1	14.2% (inactive)
Cn1cccc1C(C#N)c1ccccc1C#N (stereo unspecified)	10.1% (inactive)
COc1ccc(NC(=O)c2ccc(C#CC(C)(C)O)cc2)cc1	9.08% (inactive)
CCSC(C)CC1C/C(=N/O)c2c(C)noc2C1 (stereo unspecified)	-9.02% (inactive)
Cc1ccc(C(=O)NNC(=O)CSc2nnc3ccccn23)cc1	4.3% (inactive)
CC(C)OCC(O)CN1CCN(C(c2ccccc2)c2ccccc2)CC1 (stereo unspecified)	6.5% (inactive)
COc1ccc(-c2oc3ncn(Cc4ccco4)c(=N)c3c2-c2ccc(OC)cc2)cc1	41.7% (active)
O=C(O)C(c1ccccc1)C1(O)CCCCC1 (stereo unspecified)	2.11% (inactive)
Cc1ccsc1-c1cc(C(=O)O)c2c(ccc3ccccc32)n1	-20.7% (inactive)
CCOC(=O)c1ccc(NC(=O)CS(=O)(=O)c2cn(CC)c3ccccc23)cc1	14.8% (inactive)
O=C(COc1ccc(-n2cnnn2)cc1)Nc1ccccc1Cl	-7.79% (inactive)
Cc1ccc2c(N)c(C(=O)c3ccccc3)sc2n1	41.9% (active)

Structure (SMILES)	inhibition
COc1ccccc1Cn1c(C)nnc1-c1cnn(C)c1N	9.92% (inactive)
O=C(CSC(=S)N1CCOCC1)c1cc(Br)cc(Br)c1O	50.1% (active)
C/C=C(\C)C(=O)NCCN1C2=NC[C@H](Cc3ccc(O)cc3)N2C[C@@H]1Cc1ccc(OC)cc1	-7.43% (inactive)
CC(C)(C)c1cc(C(=O)N/N=C/c2ccc([N+](=O)[O-])s2)n[nH]1	32% (inactive)
CCn1c(C)cc(=O)cc1-c1ccc(Cl)cc1	8.56% (inactive)
CCOC(=O)c1cc(-c2ccccc2C)n(Cc2cc(C)no2)n1	9.65% (inactive)
COc1ccc(CC(=O)N[C@@H]2c3cc(OC)c(OC)cc3C[C@H]2OCc2ccccc2)cc1	15.2% (inactive)
COCC(=O)Nc1c(I)c(C(=O)NCC(O)CO)c(I)c(C(=O)N(C)CC(O)CO)c1I (stereo unspecified)	6% (inactive)
CCCCNC(=O)C(C)N(CCN(C)C)C(=O)CCCN1C(=O)NC(c2ccc(Cl)cc2)C(C(=O)OCc2ccccc2)=C1C (stereo unspecified)	6.33% (inactive)
Cc1cccc(NC(=S)NCc2ccc3[nH]c4c(c3c2)CCCC4)c1	41.3% (active)
COc1ccc(Nc2nc(N)nc(CSC(=S)N3CCC(C)CC3)n2)cc1	46.2% (active)
Cc1ccc(-c2cc(C(=O)N3CCc4ccccc4C3)no2)cc1	18.4% (inactive)
O=C(C1CCCO1)N(c1ccc(F)cc1)C1C=CS(=O)(=O)C1 (stereo unspecified)	5.92% (inactive)
CC1OC2C(OC1C)N(S(C)(=O)=O)CCN2S(C)(=O)=O (stereo unspecified)	1.46% (inactive)
CN(Cc1cccs1)C(=O)Cc1c[nH]c2ccccc12	14.6% (inactive)
C/C=C/C=C/C(=O)OCC(=O)Nc1ccc(Cl)cc1	15.8% (inactive)
O=C(Nc1cccc(Cl)c1)c1cncn1-c1ccc(F)cc1	41.7% (active)
COc1ccc(CNC(=O)C(C)NCc2ccccc2Cl)cc1 (stereo unspecified)	21.6% (inactive)
CN(C(=O)CCN1C(=O)/C(=C/c2ccccc2F)SC1=S)C1CCS(=O)(=O)C1 (stereo unspecified)	6.93% (inactive)
O=C(O)c1ccn(COc2ccc(Br)cc2)n1	-4% (inactive)
COc1ccc(/C=C2\SC(=O)N(CCC(=O)NCCCn3ccnc3)C2=O)cc1	8.52% (inactive)
C/C=C(/C)C(=O)O[C@@H]1c2cc3c(c4c2[C@@]2(CO4)C(=O)C(OC)=C(OC)C=C2C[C@@H](C)[C@H]1C)OCO3	13.3% (inactive)
CC(=O)c1ccc(Cc2ncc(C(F)(F)F)cc2Cl)s1	3.28% (inactive)
